TDP1 cell CPT: DT40-hTDP1 cell growth loss with CPT | AID 686979 | Potency, µM (series often up to 46.2 µM), most hits filed as inhibitors | chicken DT40 Tdp1-/-;hTDP1 cells + 20 nM CPT, ATP luminescence, 48 h | 12% of 420,000 active; further: nearly all actives have a fitted effect of over 55% in size
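Chicken DT40 Tdp1-/- cells stably complemented with human TDP1 were seeded at 400 cells/well in medium containing 20 nM camptothecin, exposed to pin-transferred compounds, and grown at 37 °C for at least 48 hr. Viability was read as ATP luminescence.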
HT1080NT lethal: kills 2HG-producing HT-1080-NT fibrosarcoma cells; HT-1080-NT fibrosarcoma viability, CellTiter-Glo ATP luminescence, 48 h; Potency, µM (doses to about 46.1 µM), usual class: cytotoxic; 1.6% of 360,000 active; AID 686970;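 further: NT is the 2HG producing partner of a matched IDH1 knockdown line; nearly all actives have a fitted effect of over 55% in size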
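Fibrosarcoma NT cells, 750 per well in 5% FBS RPMI, were exposed to compound for 48 hours. Viability: CellTiter-Glo luminescence.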
DT40 TDP1 no CPT: qHTS for Inhibitors of human tyrosyl-DNA phosphodiesterase 1 (TDP1): qHTS in cells in absence of CPT; 15% of 420,000 active; DT40 Tdp1-/- hTDP1 cells, no CPT, ATP luminescence, 48 h; Potency, µM (top dose mostly 46.2 µM), usual class: inhibitors; further: nearly all actives have a fitted effect of over 55% in size
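Camptothecin absent (DMSO only). Human TDP1-complemented DT40 knockout cells, 400 cells/well, 37 °C for minimum 48 hr; ATP measured via CellTiter-Glo, 30 min dark incubation, luminescence.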
IL-1B inflam inh: blocks inflammasome-driven IL-1 beta release | THP-1 LPS/ATP IL-1B secretion, AlphaLISA, 16 h; hits give low values | activity change, % at 57.5 µM | 4.7% of 360,000 active; in the data active means activity change below about -50%; inconclusive means mostly about -30% to -49%
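THP-1 cells pretreated 1 hr with compounds (up to 57.5 uM final), then stimulated with LPS (250 ng/mL final) plus ATP (1.25 mM final); secreted IL-1B measured by AlphaLISA after 16 hr, decreased signal indicating inhibition.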
HT1080 IDH1KD tx: HT-1080 IDH1 knockdown cell toxicity (counter line) | 2% of 360,000 active | HT-1080 IDH1 knockdown viability, ATP luminescence, 48 h | AID 686971 | Potency, µM (doses to about 46.1 µM), actives largely listed as cytotoxic
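Knockdown cells (IDH1KD HT-1080) received compounds 2 h after plating at 750 cells/well and were kept 48 h at 37 °C in 5% FBS RPMI. A CellTiter-Glo luminescence read gave % activity for curve fitting.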
uPA surface inh: blocks generation of uPA at the cell surface; cell surface uPA generation assay, qHTS; Potency, µM (highest dose often 38.3 µM), hits mostly inhibitors; 0.31% of 330,000 active; active means well fitted inhibition curve with a large enough effect; inconclusive means small, poorly fitted or top-dose-only effect; inactive means no such curve, though single readings can be large or run the other way; tested in mouse RAW 264.7 cells; further: nearly all actives have a fitted effect of over 55% in size
Large screens that a line does not name were inactive. Shown are actives, neighbours in structure and some others; about 19% of the full set was active somewhere. Unless noted, the call rests on the fitted dose curve; in most records, active means well fitted curve in the direction sought with a large enough effect; inconclusive means small, poorly fitted or top-dose-only effect, or another doubt; inactive means no such curve, though single readings can be large; an effect the other way counts as inactive or inconclusive.

CCN(CC)c1ccc(/C=N/NC(=O)Nc2ccccc2)cc1	TDP1 cell CPT inconclusive, HT1080NT lethal inconclusive, DT40 TDP1 no CPT inconclusive, HT1080 IDH1KD tx inconclusive
COc1ccc(C2CC(=O)C(CS(=O)(=O)c3ccccc3)C(=O)C2)cc1 (stereo not drawn)	none
c1ccc(CCNc2ncnc3sccc23)nc1	TDP1 cell CPT 6.5µM, DT40 TDP1 no CPT 7.3µM, HT1080 IDH1KD tx inconclusive
NC1=NC[C@H](Cc2ccc(O)cc2)N1CCc1cccc2ccccc12	TDP1 cell CPT 18µM, DT40 TDP1 no CPT 15µM, IL-1B inflam inh inconclusive
CCN(CC)CCOc1ccc(C(O)(Cc2ccc(Cl)cc2)c2ccc(C)cc2)cc1 (stereo not drawn)	TDP1 cell CPT 2.99µM, DT40 TDP1 no CPT 4.73µM (no result: HT1080NT lethal, IL-1B inflam inh, HT1080 IDH1KD tx, uPA surface inh)
CCN1C(=O)[C@H]2[C@@H](c3ccc(-c4ccc(F)cc4)c(OC)c3)N[C@@](Cc3ccccc3)(C(=O)OC)[C@H]2C1=O	IL-1B inflam inh -62
S=c1[nH]nc(-c2ccco2)n1/N=C/C(Cl)=C/c1ccccc1	TDP1 cell CPT inconclusive, HT1080NT lethal inconclusive, DT40 TDP1 no CPT 14.6µM, IL-1B inflam inh inconclusive, HT1080 IDH1KD tx inconclusive
Cc1ccc(Cl)cc1Nc1nc2ccccc2c2nncn12	TDP1 cell CPT inconclusive, DT40 TDP1 no CPT 23µM (no result: HT1080NT lethal, IL-1B inflam inh, HT1080 IDH1KD tx, uPA surface inh)
C=CC[C@@H](Cc1ccc(F)cc1)C(=O)OC[C@@H]1CCCN1C(=O)[C@@H](CC=C)CC(=O)NCCO	none
COc1cc(C(=O)Nc2nnc(-c3sccc3C)s2)cc(OC)c1OC	TDP1 cell CPT inconclusive, HT1080NT lethal inconclusive, HT1080 IDH1KD tx 14.6µM
CCOc1ccc(CNC(=O)CCS(=O)(=O)c2cc3c(cc2Cl)NC(=O)CO3)cc1OC	none (no result: HT1080NT lethal, IL-1B inflam inh, HT1080 IDH1KD tx, uPA surface inh)
O=C(/C=C/c1ccc(Cl)cc1)NC(=S)Nc1ccc(NC(=O)c2ccco2)cc1	TDP1 cell CPT inconclusive, HT1080NT lethal inconclusive, DT40 TDP1 no CPT 8.2µM, HT1080 IDH1KD tx inconclusive
Cc1ccc(NC(=O)CSc2nc(-c3ccco3)cc(C(F)(F)F)n2)cc1	TDP1 cell CPT 2.1µM, DT40 TDP1 no CPT 3.3µM (no result: HT1080NT lethal, IL-1B inflam inh, HT1080 IDH1KD tx, uPA surface inh)
C[C@]12CC[C@H](O)CC1=CCC1C2CC[C@@]2(C)C1CC[C@@H]2NC(=O)[C@@H](N)Cc1cnc[nH]1 (stereo partly drawn)	DT40 TDP1 no CPT inconclusive
O=C(Nc1ccccc1F)C1CCCN1S(=O)(=O)c1ccc(Cl)cc1 (stereo not drawn)	none
COc1ccc([N+](=O)[O-])cc1NC(=O)c1cncc(Br)c1	none
CC1CCCCC1=NNC(=O)c1ccccc1 (stereo not drawn)	none (no result: uPA surface inh)
O=c1oc2c(F)cc(F)cc2cc1S(=O)(=O)c1ccc(F)cc1	none (no result: HT1080NT lethal, IL-1B inflam inh, HT1080 IDH1KD tx, uPA surface inh)
COc1cc2cc(CN(CCc3cccc(C)c3)C(=S)NCCCN3CCOCC3)c(=O)[nH]c2cc1OC	TDP1 cell CPT inconclusive, DT40 TDP1 no CPT inconclusive, IL-1B inflam inh -62, HT1080 IDH1KD tx inconclusive
CNC(=O)c1cc(Nc2nnc(-c3ccc(C)c(S(N)(=O)=O)c3)c3ccccc23)ccc1OC	IL-1B inflam inh -74
O=C(CSc1nccn1Cc1ccc(F)cc1)NCc1ccco1	none (no result: HT1080NT lethal, IL-1B inflam inh, HT1080 IDH1KD tx, uPA surface inh)
CC(C)C(=O)Nc1ccc(Sc2ccc(F)cc2)cc1	TDP1 cell CPT 16µM, DT40 TDP1 no CPT 16µM
COc1ccc(C(=O)N2CCC[C@@]3(CCN(Cc4nccs4)C3)C2)cc1	none (no result: HT1080NT lethal, IL-1B inflam inh, HT1080 IDH1KD tx, uPA surface inh)
CC(C)c1c(C(=O)N/N=C2\CCc3ccccc32)nnn1-c1nonc1N	none
O=C(OCc1cc(=O)n2nc(-c3cccs3)sc2n1)c1ccc(Cl)cc1	none (no result: HT1080NT lethal, IL-1B inflam inh, HT1080 IDH1KD tx, uPA surface inh)
CC(=O)OC1(C)C=Cc2ccccc2C1=NS(=O)(=O)c1ccccc1 (stereo not drawn)	TDP1 cell CPT inconclusive, DT40 TDP1 no CPT 23µM (no result: uPA surface inh)
CCc1nc2ccc(C(=O)Nc3cc(-c4ccccc4)ccc3OC)cn2c1N(C)C(=O)c1cccc(OC)c1	TDP1 cell CPT inconclusive, DT40 TDP1 no CPT 18.4µM, IL-1B inflam inh -75.9 (no result: uPA surface inh)

Bioassay records (PubChem)
